Among all 400,000 compounds or so, about 2,100 (0.53%) were called active. Roughly 14% stayed inconclusive and do not appear here. How the calls were made is not given here. The full list was thinned out, with actives kept by preference.
Molecular target: Ataxin-2 (Homo sapiens) (UniProt Q99700)
Assay: qHTS for Inhibitors of ATXN expression.
Assay type: functional

Chain of Ataxin-2 (Homo sapiens) (Q99700 whole entry): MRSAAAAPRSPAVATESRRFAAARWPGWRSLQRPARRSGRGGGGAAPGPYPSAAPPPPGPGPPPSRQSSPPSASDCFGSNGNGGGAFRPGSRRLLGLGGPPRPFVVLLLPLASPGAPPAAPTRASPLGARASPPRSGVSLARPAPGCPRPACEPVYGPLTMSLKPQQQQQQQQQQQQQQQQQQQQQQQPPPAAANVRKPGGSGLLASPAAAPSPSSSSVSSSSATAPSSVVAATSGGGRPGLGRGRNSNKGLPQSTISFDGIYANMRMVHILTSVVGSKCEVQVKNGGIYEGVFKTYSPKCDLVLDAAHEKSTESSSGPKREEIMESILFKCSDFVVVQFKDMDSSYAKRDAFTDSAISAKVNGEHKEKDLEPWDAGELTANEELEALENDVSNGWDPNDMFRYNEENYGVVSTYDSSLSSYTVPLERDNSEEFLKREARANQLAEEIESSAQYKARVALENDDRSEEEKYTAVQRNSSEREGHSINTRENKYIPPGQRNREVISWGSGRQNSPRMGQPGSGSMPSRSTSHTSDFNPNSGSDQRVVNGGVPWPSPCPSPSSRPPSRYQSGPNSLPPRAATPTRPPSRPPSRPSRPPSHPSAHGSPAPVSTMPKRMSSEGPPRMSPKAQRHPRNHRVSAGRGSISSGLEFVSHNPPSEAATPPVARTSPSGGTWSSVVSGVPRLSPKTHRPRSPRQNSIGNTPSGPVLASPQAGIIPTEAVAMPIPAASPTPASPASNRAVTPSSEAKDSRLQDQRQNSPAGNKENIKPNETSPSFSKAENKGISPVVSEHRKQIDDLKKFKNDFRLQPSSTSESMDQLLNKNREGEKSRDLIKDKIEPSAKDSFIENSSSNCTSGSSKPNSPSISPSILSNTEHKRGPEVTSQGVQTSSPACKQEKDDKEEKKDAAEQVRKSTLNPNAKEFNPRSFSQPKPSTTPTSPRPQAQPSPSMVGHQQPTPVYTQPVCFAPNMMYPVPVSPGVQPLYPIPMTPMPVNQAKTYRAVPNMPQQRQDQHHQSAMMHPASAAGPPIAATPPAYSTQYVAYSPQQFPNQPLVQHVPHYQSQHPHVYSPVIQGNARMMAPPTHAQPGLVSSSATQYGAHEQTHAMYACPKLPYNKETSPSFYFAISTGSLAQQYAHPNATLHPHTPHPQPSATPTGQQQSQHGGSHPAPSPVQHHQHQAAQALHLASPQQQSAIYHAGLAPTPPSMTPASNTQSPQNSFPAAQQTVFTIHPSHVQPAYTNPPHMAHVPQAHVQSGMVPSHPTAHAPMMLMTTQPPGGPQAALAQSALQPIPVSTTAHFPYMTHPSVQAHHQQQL

Structure (SMILES)	Potency
COc1cccc(-c2cc(C(=O)N/N=C/c3cccc(OC)c3OC)c3ccccc3n2)c1	inactive
CC(C)OC(=O)c1sc2nc(-c3ccccc3)ccc2c1N	inactive
COc1ccc2oc(=O)c(C(=O)N3CCN(C(=O)c4ccco4)CC3)cc2c1	inactive
O=S(=O)(Nc1nc2ccccc2nc1Cl)c1ccc(Cl)cc1	inactive
CCN(CC)c1ccc2cc(C(=O)NNC(=O)c3ccc(S(=O)(=O)N4CCCCC4)cc3)c(=O)oc2c1	inactive
CCOc1ccc2[nH]c3ccc4nonc4c3c2c1	inactive
Fc1ccc(-c2nnc3ccc(N4CCc5ccccc5C4)nn23)cc1	35.5 µM (active)
CC(C)(C)N1C(=O)c2ccc(C(=O)Nc3cc(C(=O)O)cc(C(=O)O)c3)cc2C1=O	inactive
O=C(c1cccc(Cl)c1)N1CCC(=O)N(C(COCc2cccc(Cl)c2)Cc2ccccc2)CC1 (stereo not given)	35.5 µM (active)
Clc1ncccc1OCc1ccccc1	inactive
O=C(/C(=C/c1ccc(Cl)cc1)c1nc2ccccc2[nH]1)c1ccccc1	39.8 µM (active)
Nc1nc(-c2ccc(Cl)cc2)c(N=Nc2ccc(S(=O)(=O)N3CCOCC3)cc2)s1	29.9 µM (active)
COc1ccc(C(=O)Nc2nc3n(n2)C(c2ccc(F)cc2)C=C(c2ccc(Cl)cc2)N3)cc1 (stereo not given)	inactive
Cc1cccc2nc(-c3ccccn3)c(Nc3ccc(F)cc3)n12	20 µM (active)
CCc1ccc([C@@H]2CC=C(C(=O)O)[C@H](c3ccc(C(C)(C)C)cc3)N2S(=O)(=O)c2ccc(C)cc2)cc1	35.5 µM (active)
COc1ccc(CCN(C(=O)/C=C/C(=O)O)C2CC(=O)N(c3ccccc3)C2=O)cc1 (stereo not given)	inactive
Cc1nn(C)c(C)c1CCC(=O)N1CCCC(Nc2ccc(C(C)C)cc2)C1 (stereo not given)	39.8 µM (active)
Oc1ccc(NCc2ccccc2OCc2ccccc2)cc1	39.8 µM (active)
COc1ccc(N2C3=C(C(=O)CC(C)(C)C3)C(c3ccccc3OC)C3=C2CC(C)(C)CC3=O)cc1	inactive
CC1CCc2nc(/C(C#N)=C/c3ccncc3)sc2C1 (stereo not given)	inactive
CCCCCc1cc(=O)oc2c(C(CCN3CCCC(C)C3)c3ccc(N(C)C)cc3)c(OC)cc(OC)c12 (stereo not given)	22.4 µM (active)
C/C(=N\Nc1nc2ccccc2[nH]1)c1cc2ccccc2o1	inactive

Structure (SMILES)	Potency
Cc1cccc2cc3c(NC(=O)C(C)(C)C)nn(CC(C)C)c3nc12	inactive
COc1ccc(/C=C/C(=O)Nc2ccc(Cl)c(Cl)c2)cc1OC	31.6 µM (active)
O=[N+]([O-])c1ccc(S(=O)(=O)NCCc2cn3ccccc3n2)cc1	inactive
COc1ccc(-c2ccc3[nH]c4c(c3c2)CCN2C[C@@H]([C@H](C)O)[C@@H](N(C)C(=O)Nc3cc(Cl)cc(Cl)c3)C[C@@H]42)cc1	35.5 µM (active)
O=[N+]([O-])c1cccc(Nc2c3ccccc3nc3ccccc23)c1	inactive
CCNC(=O)c1cc2c(=O)n3cccc(C)c3nc2n(CCc2ccccc2)c1=N	inactive
Cc1ccccc1-n1nnnc1SCc1cc(=O)n2ccsc2n1	inactive
Cc1ccc(NC(=O)COC(=O)c2c[nH]c3ccccc23)cc1C	inactive
COc1cc(/C=C/C(=O)OCC(=O)Nc2ccc(Cl)cn2)ccc1O	inactive
COc1ccc(CC(=O)N2CCN(c3ccccc3)CC2)cc1	inactive
CCc1nnc(NS(=O)(=O)c2ccc(N/C=C\C(=O)c3cccc(OC)c3)cc2)s1	inactive
N#CC1=CN(Cc2ccccc2)C=C(/C=N/Nc2ccccc2)C1	inactive
Cc1ccccc1NC(=O)c1nn(C)c(C(=O)Nc2ccccc2C)c1[N+](=O)[O-]	inactive
CCn1nc(-c2ccccc2)c2nc3ccccc3nc21	inactive
COc1ccc(NC(=O)c2cc3c(Cl)nc4ccccc4c3s2)cc1OC	35.5 µM (active)
N#C/C(=C\c1ccc(N2CCCCC2)o1)C(=O)Nc1cccc(Br)c1	inactive
CCCCc1ccc(-c2csc(/C(C#N)=C\c3ccco3)n2)cc1	inactive
COc1cc(/C=N/NC(=O)C(=O)NCc2ccco2)ccc1O	inactive
O=C(O)c1cc2c(ncc3c(=O)n(-c4ccccc4)[nH]c32)s1	inactive
Cc1ccc(Cc2c(-c3ccccc3)nc3cc(C)ccn23)cc1	22.4 µM (active)
O=C(Cc1cc(=O)oc2cc(O)ccc12)NC(Cc1ccc(Cl)cc1)C(=O)O (stereo not given)	inactive
C/C(=N/NC(=O)c1ccncc1)c1cc2ccc(O)cc2oc1=O	inactive

Structure (SMILES)	Potency
Cc1ccc(O)c(NN=C2C(=O)CC(C)(C)CC2=O)c1	20 µM (active)
CC(C)OCCCn1c(-c2ccco2)nc2nc3ccccc3nc21	inactive
CCC(=O)NC(c1ccc(OC)c(OC)c1)c1cc(Cl)c2cccnc2c1O (stereo not given)	inactive
O=C(NCCOC(=O)c1ccccc1)c1ccccc1	inactive
Cc1nn(CC(=O)N2CCN(c3ccc(Cl)cc3)CC2)c(=O)c2cccn12	inactive
NC(=O)CC(NC(=O)c1ccc(Br)cc1)c1ccc(N2CCCCCCC2)c([N+](=O)[O-])c1 (stereo not given)	31.6 µM (active)
C=CCn1c(SCc2cccc(F)c2)nc2cc(C(=O)N3CCC(C(N)=O)CC3)ccc2c1=O	inactive
O=c1oc2c3c4c(cc2c2c1CCC2)OCCN4CCC3	inactive
COc1ccc(-c2cc3ccc(O)c(CN4CCCCC4C)c3oc2=O)cc1OC (stereo not given)	inactive
Nc1c(C(=O)NCC2CCCO2)c2nc3ccccc3nc2n1-c1ccccc1 (stereo not given)	inactive
CCC(C)[C@H]1CN=C(S)N1CCc1cc(C(F)(F)F)cc(C(F)(F)F)c1 (stereo not given in full)	35.5 µM (active)
O=C(c1ccc(F)cc1)C(CN1CCOCC1)c1ccccc1 (stereo not given)	25.1 µM (active)
COc1ccc(CCNC(=O)COc2ccc(S(=O)(=O)NC3CCCCC3)cc2Cl)cc1	35.5 µM (active)
CCc1cc(=O)oc2c(C)c(O[C@@H]3O[C@H](CO)[C@@H](O)[C@H](O)[C@H]3O)ccc12	inactive
COc1ccc(NC(=O)CCC(=O)NCc2ccco2)c([N+](=O)[O-])c1	inactive
CN1C2=CC=CC=CC2=[N+](C)C12C=CC(=[N+]([O-])[O-])C=C2[N+](=O)[O-] (stereo not given)	20 µM (active)
Cn1cnnc1SCC(=O)Nc1cccc(S(=O)(=O)N2CCOCC2)c1	inactive
CCCCn1c(=O)[nH]c2nc3cc(N)ccc3nc2c1=O	inactive
O=C(CCc1ccccc1)NC(NC(=S)Nc1ccc(Cl)cc1)C(Cl)(Cl)Cl (stereo not given)	39.8 µM (active)
COc1ccccc1CCNC(=O)Cc1c(C)c2ccc(O)cc2oc1=O	inactive
CCC(C)[C@@H](NC(=O)OC(C)(C)C)c1nnc(S(=O)(=O)Cc2cccc(C)c2)o1 (stereo not given in full)	22.4 µM (active)
